Source: the supplement of paper PMC12669032

Test system: Parabacteroides distasonis
Experiment: growth AUC relative to DMSO control (median of replicates) (fraction); higher = more growth (less inhibition), active = hit call of the paper
Conditions: 20 µM; 24 h;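 active = AUC reduced over 20% with Padj below 0.05 in at least 2 of 3 replicates; inactive = otherwise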
Summary of the method: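 Gut bacterial monocultures were grown anaerobically at 37 °C in mGAM, starting at OD600 0.05, with 20 µM compound (1% DMSO) in round-bottom 96-well plates under pierced gas-permeable seals. OD600 was read hourly for 24 h. Area under the growth curve (minimum OD set to 0) was normalised to the plate median of DMSO controls, or to row and column medians on the industrial chemical plate. The value is the median of three biological replicates grown on separate days.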

Growth AUC, inactive:
Cn1cc(C(=O)Nc2ccccc2-c2cc(F)c(F)c(F)c2)c(C(F)F)n1 0.916
CCOCN(C(=O)C(=O)O)c1c(C)cccc1CC 1.02
NC(Cn1cncn1)C(=O)O (stereo unspecified) 1.05
N#Cc1ccc(CC(=NNC(=O)Nc2ccc(OC(F)(F)F)cc2)c2cccc(C(F)(F)F)c2)cc1 (mixture of isomers) 0.999
C=O 1.03
COC(=O)c1ccc(C(=O)OC)cc1 0.993
N#Cc1c(N)nc(NC2CC2)nc1N 1.02
C#CCN(C)c1c(C#N)cnn1-c1nn2c(c1Cl)CCCC2 0.98
NS(=O)(=O)[O-].[NH4+] 1.02
O=C(O)Cc1c[nH]c2ccccc12 1.02
CCc1nc2ncnn2c(N)c1CCCC(=O)O.Cl 0.991
Cc1cc(C)cc(O)c1 1.01
CCOC(=O)/C(Cl)=C/c1cc(N2C(=O)C3=C(CCCC3)C2=O)ccc1Cl 0.971
c1ccc2c(c1)Cc1ccccc1-2 0.962
CCSc1nc(NC(C)C)nc(NC(C)C)n1 1
c1ccc2cc3ccccc3cc2c1 0.758
